Records with an inconclusive call do not appear. The source made the active and inactive calls. The call rests on the fitted dose curve; in most records, active means well fitted cell-killing curve with a large enough effect in the repeat runs; inconclusive means weak or mixed curves, or effect the other way; inactive means flat fitted curve, though single readings scatter.
assay: Caspase-3/7 induction in HepG2 cells by small molecules, qHTS cell viability counter screen (AID 1346981); settings: CellTiter-Fluor fluorescence, 17 h; series mostly up to 92.4 µM; further: nearly all actives have a fitted effect of over 30% in size
Description: U.S. Tox21 Program National Center for Advancing Translational Sciences [NCATS] NIH Chemical Genomics Center [NCGC] U.S. Environmental Protection Agency [EPA] National Institutes of Environmental Health Sciences [NIEHS] National Toxicology Program [NTP] U.S. Food and Drug Administration [FDA] Tox21 Assay Overview: Apoptosis is a process of programmed cell death and plays a central role in the development of multicellular organisms. It is a highly regulated process and induces cell death by activating caspases, which are the members of cysteine aspartic acid-specific protease (caspase) family. Caspases involved in apoptosis are classified by their mechanism of action as initiator caspases (caspase-2, -8, -9 and -10) and executioner caspases (caspase-3, -6, and -7). Inhibition of apoptosis results in number of cancers, autoimmune diseases, inflammatory diseases and viral infection. To identify small molecule compounds that induce apoptosis, a homogeneous, luminescent Caspase-Glo 3/7 assay was used. Wild type HepG2 cells were used to screen Tox21 libraries for identifying caspase-3/7 activity inducers. Also cytotoxicity of the compounds was tested in parallel by measuring the cell viability using CellTiter-Fluor assay system in the same wells.
Tox21 Assay Protocol Summary: HepG2 cells were dispensed at 2,000 per well in 5uL of culture medium into white solid bottom 1536-well plates (Corning Life Sciences, Corning, NY) using a Multidrop Combi (Thermo Scientific, Waltham, MA) dispenser. The assay plates were incubated at 37 C and 5% CO2 for 5hr, and then 23nL of compounds dissolved in DMSO and positive control were transferred using a Pintool station ([…], San Diego, CA). The assay plates were incubated at 37C and 5% CO2 for 17hr. For cytotoxicity read, after 16hr incubation at 37C, 1uL CellTiter-Fluor reagent (Promega Corporation, Madison, WI) was added to each well of the assay plates using Flying Reagent Dispenser (FRD, Aurora Discovery, San Diego, CA). After 1hr incubation at 37C and 5% CO2, the fluorescence signal was quantified using a ViewLux plate reader (PerkinElmer, Shelton, CT).
On the % scale 0 is the no-effect control and ±100 the full control effect.

Compound	outcome	activity change, negative = cytotoxicity
Cc1cc(C)c(N)c(Cl)c1	inactive	–
CC1(C)S[C@@H]2[C@H](NC(=O)Cc3ccccc3)C(=O)N2[C@H]1C(=O)O (tested in a mixture with another compound)	inactive	–
Nc1cc(S(=O)(=O)O)ccc1O	inactive	–
CCCCOCCCC	inactive	–
CN(C)CCC[C@@]1(c2ccc(F)cc2)OCc2cc(C#N)ccc21	inactive	–
CN(C)CCCN(C)C	–	6.58% [at 8.39 µM] (inactive)
CC12CCCC=C1C(=O)OC2=O (stereo not given)	inactive	–
COC(=O)c1ccc(C(=O)O)cc1	inactive	–
CCN(CC)CC	inactive	–
CCC(C)c1nccnc1OC (stereo not given)	inactive	–
O=C(O)P(=O)(O)O	inactive	–
CCOC(=O)[C@H](CCc1ccccc1)N[C@H]1CS[C@H](c2cccs2)CN(CC(=O)O)C1=O	inactive	–
CC(=O)c1ccc(O)c(C(N)=O)c1	inactive	–
Cc1cccc(N)n1	inactive	–
COC(=O)N/N=C/c1c[n+]([O-])c2ccccc2[n+]1[O-]	inactive	–
C=CCCCCCCCCCCCCCC	–	-0.984% [at 19 µM] (inactive)
CCCCCCCCCCCCCCBr	inactive	–
N[C@H]1C(O)O[C@H](CO)[C@@H](O)[C@@H]1O (stereo not given in full)	inactive	–
CNC(=O)c1c(I)c(NC(C)=O)c(I)c(C(=O)O)c1I	inactive	–
CCCCS	inactive	–

Compound	outcome	activity change, negative = cytotoxicity
Cc1cc(C)c(C)c(C)c1	inactive	–
C/C=C(\C)C=O	inactive	–
O=C(CCBr)N1CCN(C(=O)CCBr)CC1	inactive	–
Cc1ccc2ccccc2n1	inactive	–
Cc1nnc(C(=O)NC(C)(C)c2nc(C(=O)NCc3ccc(F)cc3)c(O)c(=O)n2C)o1	inactive	–
CN(C)c1ccncc1	inactive	–
CCCCCCC(O)CO (stereo not given)	inactive	–
Cc1ccc(O)c([N+](=O)[O-])c1	inactive	–
COc1ccc(Cl)cc1C	inactive	–
C=CCn1cc[n+](C)c1	inactive	–
C[C@@H]1NC(=O)[C@@H](N)CNC(=O)[C@H](C2CCNC(N)=N2)NC(=O)/C(=C/NC(N)=O)NC(=O)[C@H](CNC(=O)C[C@@H](N)CCCN)NC1=O (stereo not given in full)	–	-0.309% [at 0.349 µM] (inactive)
Cc1ccccc1C#N	inactive	–
CCCCC(CC)CCC(CC(C)C)OS(=O)(=O)O (stereo not given)	inactive	–
CO/N=C(\C(=O)O)c1csc(NC(=O)CCl)n1	inactive	–
CCCCC(CC)COC(=O)CC#N (stereo not given)	inactive	–
CCOc1ccccc1OCCN[C@H](C)Cc1ccc(OC)c(S(N)(=O)=O)c1	inactive	–
Cc1ccc(N)nc1	inactive	–
CC(C)(C)C(=O)NCCCC(=O)O	inactive	–
C/C(Cl)=C/CCl	inactive	–
COC(C)(C)CC(C)=O	inactive	–

— PubChem BioAssay (Tox21)
